Assay results from PubChem BioAssay (NCATS).
Results filed as inconclusive are left out. Active and inactive are the calls of the source. Calls come from the whole dose curve; as a rule, active = well fitted curve in the direction sought with a large enough effect; inconclusive = small, poorly fitted or top-dose-only effect, or another doubt; inactive = no such curve, though single readings can be large; an effect the other way counts as inactive or inconclusive. Peptide text beside a SMILES is read from it. * marks the point of attachment. PhAc = O=C(Cc1ccccc1)*

Columns and labels:
[1] = molecular target: Aldehyde dehydrogenase, mitochondrial (Homo sapiens) (UniProt P05091); assay: qHTS for Inhibitors of the Aldehyde Dehydrogenase Family (ALDH2) Primary screen (AID 2061308);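 note: plate controls were vehicle for no effect and reference inhibitor for full effect; nearly all actives have a fitted effect of over 55% in size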
[2] = molecular target: Retinaldehyde dehydrogenase 3 (Homo sapiens) (UniProt P47895); assay: qHTS for Inhibitors of the Aldehyde Dehydrogenase Family (ALDH1A3) Validation screen (AID 2061312); note: % is set by controls: 0 for no effect and ±100 for the full control effect; nearly all actives have a fitted effect of over 45% in size
[3] = molecular target: Retinaldehyde dehydrogenase 3 (Homo sapiens) (UniProt P47895); assay: qHTS for Inhibitors of the Aldehyde Dehydrogenase Family (ALDH1A3) Primary screen (AID 2061315);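 note: plate controls were DMSO vehicle for no effect and reference inhibitor for full effect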
[4] = BET inhibitor-based combinations targeting novel dependencies in MECOM-rearranged (r) AML: SET-2 cell line (AID 2202231); settings: SET-2 AML cells viability, CellTiter-Glo luminescence, 48 h; viability: hits give low values, series mostly up to about 46 µM;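 note: plate controls were DMSO treated cells for no effect and wells without cells for full effect; nearly all actives have a fitted effect of over 35% in size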
Procedure, shortened: (§1)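 AML cell lines seeded at 500 cells/well, treated with 11-point dose curves for 48 h. Viability by CellTiter-Glo luminescence, normalised to DMSO and empty wells; activity expressed as AUC and per-cell-line Z-transformed AUC.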

[5] = BET inhibitor-based combinations targeting novel dependencies in MECOM-rearranged (r) AML: OCI-AML3 cell line (AID 2202232); settings: Potency: OCI-AML3 viability; note: nearly all actives have a fitted effect of over 35% in size; note: potency is the fitted concentration of half-maximal effect
Procedure, shortened: as §1

[6] = BET inhibitor-based combinations targeting novel dependencies in MECOM-rearranged (r) AML: HNT-34 cell line (AID 2202234);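 note: plate controls were vehicle wells for no effect and cell-free wells for full effect; nearly all actives have a fitted effect of over 35% in size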
Procedure, shortened: (§2)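 Cells at 500/well were exposed for 48 hr to MIPE v5.0 drugs as 11-point dose curves. Viability was read by CellTiter-Glo luminescence and normalized to DMSO and empty-well controls. Activity was expressed as AUC and per-cell-line Z-AUC.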

[7] = BET inhibitor-based combinations targeting novel dependencies in MECOM-rearranged (r) AML: UCSD-AML1 cell line (AID 2202235);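 note: series mostly up to about 46 µM; plate controls were DMSO vehicle wells for no effect and blank wells for full effect; nearly all actives have a fitted effect of over 40% in size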
Procedure, shortened: as §2

[8] = BET inhibitor-based combinations targeting novel dependencies in MECOM-rearranged (r) AML: AML-191 cell line (AID 2202236;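 note: plate controls were vehicle wells for no effect and wells without cells for full effect; nearly all actives have a fitted effect of over 35% in size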)
Procedure, shortened: as §1

[9] = BET inhibitor-based combinations targeting novel dependencies in MECOM-rearranged (r) AML: AML-194 cell line (AID 2202237;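 note: plate controls were vehicle wells for no effect and wells without cells for full effect; nearly all actives have a fitted effect of over 40% in size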)
Procedure, shortened: as §1

CCc1cnc(N2CCC(c3nc(COc4ccc(-n5cnnn5)cc4)cs3)CC2)nc1
inactive: Potency [1] | Potency [2] | Potency [3]

N[C@@H](CC(=O)Nc1ccc(Oc2cc(F)c(F)cc2Br)cc1)C(=O)O
inactive: Potency [1] | Potency [2] | Potency [3]

O=C(OC1CN2CCC1CC2)N1CCc2ccccc2C1c1ccccc1 (centres undefined)
inactive: Potency [1] | Potency [2] | Potency [3]

O=C(N[C@H](Cc1ccccc1)C(=O)O)c1sc2cc(F)ccc2c1Cl
inactive: Potency [1] | Potency [2] | Potency [3]

COc1cccc(CN(C(=O)CC(C)(C)C)C2CC(C(=O)N3CCNCC3)N(Cc3ccc4c(c3)OCO4)C2)c1 (centres undefined)
inactive: Potency [1] | Potency [2] | Potency [3]

CCOC(=O)CNC(=O)[C@@H]1CCCN1C(=O)Cc1ccccc1 (PhAc-Pro-Gly-OEt)
inactive: Potency [1] | Potency [2] | Potency [3]

COCCOc1ccc(N2CCN(CCn3ncc4c3nc(N)n3nc(-c5ccco5)nc43)CC2)cc1
inactive: Potency [1] | Potency [2] | Potency [3] | viability [4] 113% | Potency [5] | Potency [6] | Potency [7] | Potency [8] | Potency [9]

Cn1c(=O)c(-c2c(Cl)cccc2Cl)cc2cnc(Nc3cccc(C(=O)O)c3)nc21
inactive: Potency [1] | Potency [2] | Potency [3] | viability [4] 116% | Potency [7] | Potency [8] | Potency [9]
active: Potency [5] 235 nM

COC(=O)c1ccc2c(c1)nc(NC(=O)c1ccccc1)n2CCCc1ccccc1
inactive: Potency [1] | Potency [2] | Potency [3]

Cc1cc(-c2nncc3c(C(C)(C)C)c(OCc4ncnn4C)nn23)no1
inactive: Potency [1] | Potency [2] | Potency [3]

COc1ccc(-c2nc(-c3cc(C(F)(F)F)cc(C(F)(F)F)c3)n(Cc3ccc(C(N)=O)cc3)c2-c2ccc(OC)cc2)cc1
inactive: Potency [1] | Potency [2] | Potency [3]
